High-throughput results from PubChem.
Only some compounds are listed: those with a hit (about 12% of all), similar ones and a draw of the others.
BAZ2B inh = qHTS Assay for Inhibitors of BAZ2B; AID 504333, 2011; AlphaScreen BAZ2B-H3K14Ac peptide displacement; Bromodomain adjacent to zinc finger domain protein 2B (Homo sapiens), Q9UIF8; 360,000 tested, 4.4% active; Potency, µM (series often up to 114 µM), for inactives: at the top dose activity change, negative = inhibition, usual class: inhibitors; note: potency is the fitted concentration of half-maximal effect; % is set by controls: 0 for no effect and ±100 for the full control effect; nearly all actives have a fitted effect of over 60% in size
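Compounds, titrated to a top concentration of 110 uM, were incubated 30 min at room temperature with preformed BAZ2B/acetyl-K14 H3 peptide complex (50 nM each). Proximity signal was measured by AlphaScreen after 20 min with beads.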
PI5P4K alpha inh = qHTS for Inhibitors of phosphatidylinositol 5-phosphate 4-kinase (PI5P4K) | Phosphatidylinositol 5-phosphate 4-kinase type-2 alpha (Homo sapiens), P48426 | max response, % | PI5P4Kalpha enzyme, ADP-Glo luminescence, 60 min; hits give low values | 330,000 tested, 1.2% active; active = max response of -50% or lower; inconclusive = between -30% and -50%; inactive = -30% or higher; note: value at the top dose of about 77 µM; % is set by controls: 0 for no effect and ±100 for the full control effect
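Reactions run in 0.038 M HEPES pH 7.4, 0.28 mM EGTA, 0.1% CHAPS and 5% DMSO, with PI5P4Kalpha, substrate, compound and 5 microM ATP final, one hour at room temperature. Readout is ADP-Glo luminescence.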
PLK1 PBD inh = qHTS for Inhibitors of PLK1-PDB (polo-like kinase 1 - polo-box domain): Primary Screen; Potency, µM, for the others: max response, negative = inhibition, usual class: inhibitors; Serine/threonine-protein kinase PLK1 (Homo sapiens), P53350; Plk1 PBD binding of FITC phosphopeptide, fluorescence polarization; 360,000 tested, 2.8% active; note: potency is the fitted concentration of half-maximal effect; series mostly up to about 57 µM; % is set by controls: 0 for no effect and ±100 for the full control effect; nearly all actives have a fitted effect of over 65% in size
G9a inh = qHTS Assay for Inhibitors of Histone Lysine Methyltransferase G9a. Histone-lysine N-methyltransferase EHMT2 (Homo sapiens), Q96KQ7. 350,000 tested, 8.8% active. Potency, µM (top dose mostly 102 µM), for the others: at the highest dose activity, negative = inhibition, most hits filed as inhibitors. G9a H3K9 monomethylation, AlphaScreen, 2 h; note: potency is the fitted concentration of half-maximal effect; % is set by controls: 0 for no effect and ±100 for the full control effect; nearly all actives have a fitted effect of over 75% in size
Target sequence (Q96KQ7 913-1193 limits assumed): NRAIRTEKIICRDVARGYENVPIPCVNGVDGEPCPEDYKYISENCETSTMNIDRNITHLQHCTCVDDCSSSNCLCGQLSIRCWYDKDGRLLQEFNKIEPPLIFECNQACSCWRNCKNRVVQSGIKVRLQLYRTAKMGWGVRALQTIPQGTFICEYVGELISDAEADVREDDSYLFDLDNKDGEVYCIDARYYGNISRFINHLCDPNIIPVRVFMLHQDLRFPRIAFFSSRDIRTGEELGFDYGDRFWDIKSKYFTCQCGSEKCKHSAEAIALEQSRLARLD
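AlphaScreen detection with an anti-monomethyl H3K9 antibody quantified product after a 2 h room-temperature reaction containing 500 nM biotinylated H3K9 peptide, 20 µM SAM and 20 nM enzyme, which had been preincubated 15 min with compound.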
JMJD2A Tudor = qHTS Assay for Inhibitors of JMJD2A-Tudor Domain; Lysine-specific demethylase 4A (Homo sapiens), O75164; AlphaScreen JMJD2A-Tudor / H3K4me3 peptide binding; Potency, µM (highest dose often 114 µM), for inactives: at the highest dose activity change, negative = inhibition, hits mostly inhibitors; 390,000 tested, 4.4% active; note: potency is the fitted concentration of half-maximal effect; % is set by controls: 0 for no effect and ±100 for the full control effect; nearly all actives have a fitted effect of over 50% in size
HP1b chromo inh = HTS for Inhibitors of HP1-beta Chromodomain Interactions with Methylated Histone Tails. AlphaScreen HP1-beta / biotin-H3K9me3 peptide binding. 390,000 tested, 0.56% active. Chromobox protein homolog 1 (Homo sapiens), P83916. Potency, µM (top dose mostly 114 µM), inactives show at the top dose activity change, negative = inhibition, hits mostly inhibitors; note: potency is the fitted concentration of half-maximal effect; nearly all actives have a fitted effect of over 70% in size
Target sequence (P83916 whole entry, looked up): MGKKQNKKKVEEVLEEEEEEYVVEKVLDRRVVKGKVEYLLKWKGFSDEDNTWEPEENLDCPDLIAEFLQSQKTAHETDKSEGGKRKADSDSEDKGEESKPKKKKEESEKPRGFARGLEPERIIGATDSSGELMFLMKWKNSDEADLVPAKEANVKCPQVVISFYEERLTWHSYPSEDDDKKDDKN
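AlphaScreen: HP1-beta (50 nM) preformed 30 min with biotin-H3(1-18)K9me3 peptide (50 nM) in PBS pH 7.4, 0.01% Tween-20. Compound added for 30 min at RT, then streptavidin donor/nickel chelate acceptor beads (10 ug/mL) for 30 min.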
* = called active by the depositor; ? = inconclusive; . = no result shown; [ ] = remark or other dose. Unless noted, calls come from the whole dose curve; as a rule, active = well fitted curve in the direction sought with a large enough effect; inconclusive = small, poorly fitted or top-dose-only effect, or another doubt; inactive = no such curve, though single readings can be large; an effect the other way counts as inactive or inconclusive.

SMILES | BAZ2B inh | PI5P4K alpha inh | PLK1 PBD inh | G9a inh | JMJD2A Tudor | HP1b chromo inh
Cc1ccc(CSc2nnc(NC(=O)C3=COCCO3)s2)cc1 | 10% | -8 | -22% | 11%[12.7 µM] | -7% | 41%
COCCn1c(=O)[nH]c2cc(C(=O)N3CCN(c4cccc(C)c4C)CC3)ccc2c1=O | -3% | -6 | 0% | 2% | -2% | 27%
CCCC(=O)C1=C(c2ccccc2)C(C#N)(C#N)C(C#N)=C1N | 50µM* | 0 | 7.5µM* | 25µM* | ? | -19%
Clc1ccc(CN2CCN(c3ncnc4scc(-c5cccs5)c34)CC2)cc1 | -35% | 8 | -8% | 32µM* | -7%[57.1 µM] | -11%
COc1ccc(OCC(=O)NCCCNC(=O)COc2ccc(OC)cc2)cc1 | -3% | 0 | 1% | ? | -1% | 49%
CN(C)S(=O)(=O)c1cccc(-c2nn(-c3ccccc3)cc2/C=C(\C#N)c2nc3ccccc3[nH]2)c1 | 3% | -5 | -6% | 26%[59 µM] | -7% | 52%
CCNc1ccc(C(=O)OCC(=O)NC(=O)NCC(C)C)cc1[N+](=O)[O-] | -15% | 1 | 3% | 3% | 9% | 20%
Cc1ccc(C(=O)Nc2ccc(S(=O)(=O)N3CCOCC3)cc2)cc1Br | . | 0 | 4% | . | -17% | 27%
COc1cccc(C2=CC(c3ccccc3F)n3ncc(C(=O)Nc4ccc(F)cc4)c3N2)c1 (stereo unspecified) | -25%[57.1 µM] | . | . | ? | ? | -10%
Cc1ccc(O)c(CNc2cccc3cccnc23)c1 | 32µM* | 0 | -2% | . | ? | ?
CN(C)c1ccc(CNC(=O)CCC(=O)N2Cc3ccccc3Oc3ncccc32)cc1 | -4%[57.1 µM] | . | . | ? | -34% | 7%
COc1cc(/C=N/N2CCN(Cc3ccccc3)CC2)cc(OC)c1OC | . | 0 | 1% | . | . | .
COc1ccc(-c2csc3ncnc(N4CCN(c5ccccc5O)CC4)c23)cc1 | -9% | -10 | 2% | . | -30% | -3%
Cc1ccc(C(=O)CSc2nccn2-c2ccccc2)cc1 | 56µM* | 5 | 21µM* | 32µM* | ? | ?
Cc1cc(C)c(C#N)c(=N)o1 | . | ? | 4.7µM* | 1.8µM* | 79µM* | -58%
CCCn1c(=O)n(C)c(=O)c2c(SCC(=O)NCc3ccco3)nc(C3CC3)nc21 | -26% | -1 | -25% | 9% | 79µM* | 9%
COc1ccc(CN2COc3ccc4c(-c5ccccc5)cc(=O)oc4c3C2)cc1OC | 0% | . | . | 9%[59 µM] | -17% | 22%
CCOC(=O)c1[nH]c2ccccc2c1NC(=O)Nc1ccc(OC)cc1 | 12% | -5 | -6% | 50µM* | -4% | 18%
O=S(=O)(c1ccc(Br)cc1)c1nnn2c1nc(NCc1ccc3c(c1)OCO3)c1sccc12 | -21% | . | . | -23%[59 µM] | -22% | 0%
O=C(Nc1cc(Sc2ccccn2)cc([N+](=O)[O-])c1)c1ccc([N+](=O)[O-])cc1 | ? | -75* | 1.1µM* | -13%[12.7 µM] | 3.2µM* | -11%
N#C[C@@H]1[C@@H]2C(=O)N(c3ccc4c(c3)OCCO4)C(=O)[C@@H]2C2c3ccccc3C=CN21 (stereo partly specified) | -27% | . | . | 7.9µM* | . | .
O=C(Nc1nnc(-c2ccc(Br)cc2)o1)c1cccc(N2C(=O)CCC2=O)c1 | 71µM* | 2 | -4% | -33% | -21% | 34%
CCC(=O)Nc1nnc2n1CCS2 | -13% | . | . | 25µM* | 20µM* | -6%[57 µM]
COc1ccc(C(=O)N2CCN(C3CCC(c4ccccc4)CC3)CC2)cc1OC (stereo unspecified) | 50µM* | . | 0% | 3.2µM* | 2.8µM* | -49%
COC(=O)c1cc2c(n1S(=O)(=O)c1ccc(C)cc1)C(=O)C(=O)c1[nH]cc(C(=O)OCc3ccccc3)c1-2 | . | -9 | -6% | . | ? | ?
